# Screening results from PubChem BioAssay.
# DT40 TDP1 CPT: growth inhibition of DT40 Tdp1-/-;hTDP1 cells with camptothecin (screen for TDP1 inhibitors); chicken DT40 Tdp1-/-;hTDP1 cells + 20 nM CPT, ATP luminescence, 48 h; Potency, µM (highest dose often 46.2 µM), most hits filed as inhibitors; hit rate 12% among 420,000; AID 686979; also: nearly all actives have a fitted effect of over 55% in size
#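 Chicken DT40 Tdp1-/- cells stably complemented with human TDP1 were seeded at 400 cells/well in medium containing 20 nM camptothecin, exposed to pin-transferred compounds, and grown at 37 °C for at least 48 hr. Viability was read as ATP luminescence.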
# TDP1 block: TDP1 (human) enzyme inhibition; recombinant TDP1, AlphaScreen DNA substrate cleavage; Potency, µM (top dose mostly 130 µM), hits mostly inhibitors; hit rate 0.28% among 350,000; AID 485290; also: nearly all actives have a fitted effect of over 40% in size
#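 E. coli-derived human Tdp1, 1 nM final. Cpd preinc 15 min RT; substrate 15 nM final, 5 min RT; AS bead mix 10 ug/ml final, 10 min RT. Signal loss = tyrosine-FITC cleavage. No-enzyme wells = max signal.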
# RORgamma inh: blocks mouse ROR gamma transcriptional activity; Potency, µM (doses to about 53.6 µM), usual class: inhibitors; AID 2551; P51450; hit rate 5.4% among 310,000; Drosophila S2 Gal4-RORgamma UAS-luciferase reporter, 20 h; also: nearly all actives have a fitted effect of over 60% in size
# Target sequence (P51450 whole entry, looked up, the tested form may be a part): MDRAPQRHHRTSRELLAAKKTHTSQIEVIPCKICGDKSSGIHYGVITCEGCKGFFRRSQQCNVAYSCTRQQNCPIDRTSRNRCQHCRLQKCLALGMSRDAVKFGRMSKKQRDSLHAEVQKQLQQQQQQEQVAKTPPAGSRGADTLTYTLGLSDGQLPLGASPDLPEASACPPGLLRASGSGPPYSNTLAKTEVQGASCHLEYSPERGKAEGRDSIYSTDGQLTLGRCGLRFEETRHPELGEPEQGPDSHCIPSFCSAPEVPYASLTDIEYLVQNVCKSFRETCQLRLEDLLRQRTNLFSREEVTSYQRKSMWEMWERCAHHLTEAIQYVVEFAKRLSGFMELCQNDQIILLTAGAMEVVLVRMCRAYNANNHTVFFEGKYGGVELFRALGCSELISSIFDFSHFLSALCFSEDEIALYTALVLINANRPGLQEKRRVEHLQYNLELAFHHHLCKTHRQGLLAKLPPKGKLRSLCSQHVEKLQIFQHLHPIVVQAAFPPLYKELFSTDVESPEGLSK
#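 A Gal4/UAS one-hybrid system in insect cells: metallothionein-promoter Gal4–ROR gamma fusion plus Photinus luciferase reporter. Copper sulfate 700 uM final, 20 hr ambient incubation, luminescent detection after 10 min with reagent.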
# Gal4-VP16 FLuc: counter-screen for ROR gamma inhibitors: Gal4-VP16 reporter; hit rate 3.5% among 310,000; Potency, µM (titrated, usually from 53.6 µM), usual class: inhibitors; Drosophila S2 Gal4-VP16 UAS-luciferase, luminescence, 20 h;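 also: Gal4-VP16 expression switched on by copper sulfate through the metallothionein promoter; nearly all actives have a fitted effect of over 50% in size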
# TDP1 cell noCPT: qHTS for Inhibitors of human tyrosyl-DNA phosphodiesterase 1 (TDP1): qHTS in cells in absence of CPT; hit rate 15% among 420,000; DT40 Tdp1-/- hTDP1 cells, no CPT, ATP luminescence, 48 h; AID 686978, 2013; Potency, µM (top dose mostly 46.2 µM), usual class: inhibitors; also: nearly all actives have a fitted effect of over 55% in size
#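 Luminescent ATP content (CellTiter-Glo) served as the growth readout. Knockout chicken DT40 cells expressing human TDP1 were exposed to compounds without camptothecin for a minimum 48 hr at 37 °C.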
# A number is an active result; 0 = inactive; ? = inconclusive; - = no result given; [ ] = dose if it differs, or a comment. Hits are enriched below; roughly 19% of the tested compounds scored in any of these assays. Calls follow the shape of the dose curve; as a rule, active = well fitted curve in the direction sought with a large enough effect; inconclusive = small, poorly fitted or top-dose-only effect, or another doubt; inactive = no such curve, though single readings can be large; an effect the other way counts as inactive or inconclusive.
SMILES,DT40 TDP1 CPT,TDP1 block,RORgamma inh,Gal4-VP16 FLuc,TDP1 cell noCPT
CCN(CC)c1ccc(NC(=O)CCNS(=O)(=O)c2ccc3c(c2)CCC(=O)N3)c(C)c1,?,0,0,0,16µM
O=c1c2cc(C(F)(F)F)ccc2sn1-c1ccccc1,5.2µM,-,-,-,5.2µM
O=C(NCCc1nnc2n1CCN(Cc1c(F)cccc1F)CC2)c1ccc(F)cc1,0,-,-,-,0
N=C(N)SCc1nc2ccccc2c(=O)n1-c1ccccc1,?,0,0,?,18µM
O=C(COc1ccc(Br)cc1)NCc1ccccn1,0,0,0,0,0
CCOC(=O)c1c(S(=O)(=O)NCC2CCN(Cc3cccc(F)c3)CC2)c(C)n(C)c1C,0,0,0,0,0
CCCCCCCCNCCS(=O)(=O)NCCCCCCCC,?,-,-,-,16.4µM
O=C(c1cc(-c2ccc(Cl)cc2)nc2ccccc12)N1CCC1,18.4µM,0[0.505 µM],-,-,16.4µM
COCCC1CCCCN1C(=O)c1cc(COc2ccc(-n3cncn3)cc2)on1 (stereo not given),5.2µM,0,0,8.9µM,2.1µM
COc1ccccc1NC(=O)Cc1csc(NC(=O)c2ccccc2)n1,?,0,0,0,?
CCN1CCCC1CNC(=O)c1cc2ccc(OC)cc2[nH]1 (stereo not given),0,-,0,0,0
COc1ccccc1/C=C/C(=O)OCC(=O)Nc1cc(C(F)(F)F)ccc1N1CCOCC1,4.11µM,0,?,0,2.59µM
O=S1(=O)N=C(Nc2nc3c(s2)CCCC3)c2ccccc21,6.51µM,0,0.447µM,1.26µM,5.17µM
Cc1ccccc1N=Cc1c(O)n(-c2nccs2)c(=O)c2ccccc12,?,0,0,0,?
Cc1ccc(OCCNC(=O)c2cncc(Br)c2)cc1C,?,0,0,0,?
CC(=O)c1ccc(OCC(O)CN2CCN(c3ccccn3)CC2)cc1 (stereo not given),0,0,0,0,0
N#Cc1ccc(-c2ccccc2)nc1SCC(=O)c1cc2ccccc2oc1=O,23µM,0,0,0,?
CC(=O)Nc1ccc(S(=O)(=O)NC2(C(F)(F)F)C(=O)Nc3c2c(=O)[nH]c(=O)n3Cc2ccco2)cc1 (stereo not given),?,0,0,0,0
Cc1noc(C)c1COC(=O)/C=C/c1ccc(Cl)cc1,?,0,0,0,16.4µM
CCN(CC)CCNC(=O)Cn1ncc2ccccc2c1=O,0,0,0,0,0
CCOC(=O)C1CCCN(Cc2cn3c(-c4ccc(Br)cc4)nnc3s2)C1 (stereo not given),5.17µM,0,-,-,6.51µM
Cc1ccc(S(=O)(=O)CC(=O)N2CCN(c3cccc(C(F)(F)F)c3)CC2)cc1,16µM,0,?,0,21µM
Cc1cc(/C=N\NC(=O)CC(=O)NC2CCCCC2)c(C)n1-c1ccc(Cl)cc1,?,0,0,0[0.365 µM],?
CCOC(=O)CSc1[nH]c2cc(OC)ccc2c1[N+](=O)[O-],0,0,0,0,0
COC(=O)C1=C(C)N(Cc2ccccc2)C(=NCC2CC2)N[C@H]1c1ccccc1,20.6µM,0,?,0,23.1µM
SMILES,DT40 TDP1 CPT,TDP1 block,RORgamma inh,Gal4-VP16 FLuc,TDP1 cell noCPT
CCOC(=O)c1c(C)nn(-c2ccc(NC(=O)c3cccs3)cc2)c1C,23.1µM,0,0,0,16.4µM
CC(=O)c1cn(C(=O)c2ccc(Cl)cc2)c2ccccc12,0,-,0,0,0
C=CCOc1c(Br)cc(C2NC(=O)NC(C)=C2C(C)=O)cc1OCC (stereo not given),0,0,0,0,0
COc1ccc(/C=N/NC(=O)c2cc(-c3ccc(C)cc3C)nc3ccccc23)cc1COC(C)=O,?,0,?,0,1.46µM
Cc1cc(C)c2cccnc2c1O,1.26µM,-,-,-,1.12µM
C[C@H]1[C@H](C)CC[C@]2(C(=O)O)CC[C@]3(C)C(=CCC4[C@@]5(C)C[C@@H](O)[C@H](O)[C@@](C)(CO)[C@@H]5CC[C@]43C)[C@H]12 (stereo not given in full),0,0,11µM,0,?
Cc1nc(SCC(=O)NC(=O)NC(C)C)nc(C)c1C,0,0,0,0,0
Cc1[nH]n2c(=O)cc(C(C)(C)C)nc2c1-c1ccccc1,4.6µM,0,1.4µM,3.2µM,5.2µM
Cc1c(NC(=O)C(C)OC(=O)c2ccc([N+](=O)[O-])s2)c(=O)n(-c2ccccc2)n1C (stereo not given),23µM,0,0,0,16µM
COc1cccc(C2C(C(C)=O)=C(O)C(=O)N2Cc2ccco2)c1 (stereo not given),0,0,0,0,0
CCN(CC)CCOc1nnc(-c2ccc(C)cc2)c2ccccc12,?,0,0,?,15µM
O=C(COC(=O)/C=C/c1cccc(Cl)c1)Nc1ccccc1-c1ccccc1,-,0,0,0,-
Cc1ccccc1-n1c(-c2csc(C)c2C)n[nH]c1=S,?,0,2.8µM,6.3µM,?
O=C(CCNS(=O)(=O)c1ccc2c(c1)CCN2C(=O)C1CC1)N1CCN(c2ccc(F)cc2)CC1,3.3µM,0,-,-,9.2µM
CCOc1ccc(Cn2c(CNS(=O)(=O)c3ccc(CC)cc3)nc3cccnc32)cc1,?,0,-,-,?
CCn1c(C)nc2cc(C(=O)NNC(=O)Nc3ccc(Cl)cc3)ccc21,0,0,0,0,0
O=C(Nc1ccc2nc(SCC(=O)N3CCc4ccccc43)sc2c1)c1ccc(F)cc1,10µM,0,-,-,8.2µM
CC(C)CCN1CCC(N)=NC1=O,0,0,0,0,0
CCOc1cc(NS(=O)(=O)CC)c(OCC)cc1NC(=O)c1ccco1,?,0,?,0,?
CC(C)(C)c1ccc(C(=O)NC(=S)Nc2ccc(N3CCOCC3)cc2)cc1,0,0,4.47µM,7.08µM,0
CC1CCN(CC(O)COc2ccc(-c3ccccc3)cc2)CC1 (stereo not given),?,-,0[1.91 µM],0,18µM
Cc1cccc(NC(=O)CCC(=O)c2cccs2)n1,0,0,-,-,0
O=C(c1cccc(F)c1)N1CCC2(CC1)CCN(c1ccccn1)CC2,?,-,0,0,?
Clc1ccc(Nc2ncnc3ccc(Br)cc23)cc1,10µM,0,0,0,15µM
Nc1[nH]c(C(=O)c2ccccc2)c(-c2ccc(Cl)cc2)c1C(=O)NCc1ccco1,0,-,-,-,0
SMILES,DT40 TDP1 CPT,TDP1 block,RORgamma inh,Gal4-VP16 FLuc,TDP1 cell noCPT
Cc1cc(C(=O)CSc2nnc3ccccn23)c(C)n1-c1ccccc1,?,0,5.01µM,2.82µM,23.1µM
CCOC(=O)c1cc2c(=O)n3cccc(C)c3nc2n(CC2CCCO2)c1=NC(C)=O (stereo not given),0,-,-,-,?
O=C(N/N=C/c1cccnc1)c1ccccc1[N+](=O)[O-],0,0,0,0,0
CCN1CCCC1CNC(=O)c1cc(N)ccc1OC (stereo not given),0,-,-,-,0
Cc1cc(C)c2c(NC(=S)NC(=O)c3ccccc3)nn(C)c2n1,0,0,1.4µM,5µM,0
CCCCn1c(=O)nc2n(-c3ccc(C)cc3)c3ccccc3cc-2c1=O,0,0,0,0,?
O=C(CCCn1c(=S)[nH]c2ccccc2c1=O)NCCSCc1ccccc1,23µM,0,13µM,0[10 µM],?
